# PMC8384837, “Expanding the binding specificity for RNA recognition by a PUF domain”
# Key:
# Test in all cases: yeast three-hybrid, YBZ-1, SC-Leu-His + 0.5 mM 3-AT, 4 days
# Conditions in all cases: tags: N-Gal4 AD-HA kept; label: inside an RPR1-promoter hybrid RNA with tandem MS2 sites; ssRNA
# PUM1 PUF domain R4-LHS = PUM1 PUF domain R4-LHS (Homo sapiens, UniProt Q14671 828-1176, N971L;Q975S)
# Outline: (§1)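 The interaction score is the log change in how often each variant appears, from input to selection. Frequencies came from PCR-amplified, Illumina-sequenced repeat regions of Pumilio-1 PUF domain libraries grown in strain YBZ-1 (LexA–MS2 coat fusion, HIS3 reporter) alongside matching RNA elements. Input plates were SC-Leu and selection plates were SC-Leu-His + 0.5 mM 3-AT, each for four days, and the log2 calculation used a pseudocount of 1 where a variant was absent.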
# PUM1 PUF domain R8-MYW = PUM1 PUF domain R8-MYW (Homo sapiens, UniProt Q14671 828-1176, N1122M;Q1126W)
# Outline: as §1
# PUM1 PUF domain R1-RMQ = PUM1 PUF domain R1-RMQ (Homo sapiens, UniProt Q14671 828-1176, S863R;R864M)
# Outline: as §1
# PUM1 PUF domain R6-TWV = biological target: T1, PUM1 PUF domain R6-TWV (Homo sapiens, UniProt Q14671 828-1176, N1043T;Y1044W;Q1047V)
# T1 sequence: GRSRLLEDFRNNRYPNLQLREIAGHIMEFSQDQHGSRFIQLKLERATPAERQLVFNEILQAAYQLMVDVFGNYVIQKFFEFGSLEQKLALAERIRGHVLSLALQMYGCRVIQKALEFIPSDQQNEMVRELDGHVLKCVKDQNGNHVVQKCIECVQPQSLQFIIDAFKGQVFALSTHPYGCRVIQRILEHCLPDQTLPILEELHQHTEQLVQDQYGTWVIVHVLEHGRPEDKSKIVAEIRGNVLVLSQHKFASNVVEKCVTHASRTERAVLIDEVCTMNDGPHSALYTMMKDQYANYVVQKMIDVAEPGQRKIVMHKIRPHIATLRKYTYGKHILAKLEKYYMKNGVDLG
# Outline: as §1
# PUM1 PUF domain R5-KGW = PUM1 PUF domain R5-KGW (Homo sapiens, UniProt Q14671 828-1176, C1007K;R1008G;Q1011W)
# Outline: as §1
# PUM1 PUF domain R5-RYK = PUM1 PUF domain R5-RYK (Homo sapiens, UniProt Q14671 828-1176, C1007R;R1008Y;Q1011K)
# Outline: as §1
# PUM1 PUF domain R5-SLH = PUM1 PUF domain R5-SLH (Homo sapiens, UniProt Q14671 828-1176, C1007S;R1008L;Q1011H)
# Outline: as §1
# PUM1 PUF domain R3-ERS = PUM1 PUF domain R3-ERS (Homo sapiens, UniProt Q14671 828-1176, C935E;Q939S)
# Outline: as §1
sequence,measurement,setting,value
GGCUAGAACUAGUGGAUCCCCCGGCGCCCGGCGGCUCGAGCCCGGGUAAGUGUAUAUAGUCUGCAUGCCGCCGGGCGCCAUGCCUGCAGGUCGACUCUAGAAAACAUG,binding signal,PUM1 PUF domain R4-LHS,3.86 log2 enrichment (interaction score)
GGCUAGAACUAGUGGAUCCCCCGGCGCCCGGCGGCUCGAGCCCGGGUAAGCGUAAAUAGUCUGCAUGCCGCCGGGCGCCAUGCCUGCAGGUCGACUCUAGAAAACAUG,binding signal,PUM1 PUF domain R8-MYW,2.44 log2 enrichment (interaction score)
GGCUAGAACUAGUGGAUCCCCCGGCGCCCGGCGGCUCGAGCCCGGGUAAGUGUAAAUCGUCUGCAUGCCGCCGGGCGCCAUGCCUGCAGGUCGACUCUAGAAAACAUG,binding signal,PUM1 PUF domain R1-RMQ,5.34 log2 enrichment (interaction score)
GGCUAGAACUAGUGGAUCCCCCGGCGCCCGGCGGCUCGAGCCCGGGUAAGUGAAAAUAGUCUGCAUGCCGCCGGGCGCCAUGCCUGCAGGUCGACUCUAGAAAACAUG,binding signal,PUM1 PUF domain R6-TWV,2.6 log2 enrichment (interaction score)
GGCUAGAACUAGUGGAUCCCCCGGCGCCCGGCGGCUCGAGCCCGGGUAAGUGUCAAUAGUCUGCAUGCCGCCGGGCGCCAUGCCUGCAGGUCGACUCUAGAAAACAUG,binding signal,PUM1 PUF domain R5-KGW,3.14 log2 enrichment (interaction score)
same,binding signal,PUM1 PUF domain R5-RYK,4.4 log2 enrichment (interaction score)
GGCUAGAACUAGUGGAUCCCCCGGCGCCCGGCGGCUCGAGCCCGGGUAAGUGUGAAUAGUCUGCAUGCCGCCGGGCGCCAUGCCUGCAGGUCGACUCUAGAAAACAUG,binding signal,PUM1 PUF domain R5-SLH,3.2 log2 enrichment (interaction score)
GGCUAGAACUAGUGGAUCCCCCGGCGCCCGGCGGCUCGAGCCCGGGUAAGUGUAAAUAGUCUGCAUGCCGCCGGGCGCCAUGCCUGCAGGUCGACUCUAGAAAACAUG,binding signal,PUM1 PUF domain R5-RYK,3.8 log2 enrichment (interaction score)
GGCUAGAACUAGUGGAUCCCCCGGCGCCCGGCGGCUCGAGCCCGGGUAAGUGUAAGUAGUCUGCAUGCCGCCGGGCGCCAUGCCUGCAGGUCGACUCUAGAAAACAUG,binding signal,PUM1 PUF domain R3-ERS,2.54 log2 enrichment (interaction score)
